From PubChem
Rows were chosen to be rich in hits. Some 2.6% of all compounds tested hit in one or more screens of this group.
LMP1 NFkB inh: Epstein-Barr LMP1 NF-kappaB reporter inhibition | LMP1-induced NF-kappaB luciferase reporter cells, luminescence | 350,000 tested, 0.69% active | AID 504558 | inhibition, % at 12.5 µM; in the data active = inhibition above about 41%; inconclusive = no clear call, values can overlap the other calls
aDG glyco act: increases alpha dystroglycan glycosylation; activation, % at 10 µM; Pro5-aDG cells, alpha-DG glycosylation AlphaScreen (IIH6); 0% Pro5, 100% B10-LARGE cell signal; 360,000 tested, 0.22% active; AID 624168;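 active = activation of at least 8% versus controls, or a plate z-score of at least 8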;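 note: Pro5 are CHO cells carrying HIG-tagged alpha-DG that lacks glycosylation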
HSP90 inh: blocks HSP90-mediated luciferase refolding in reticulocyte lysate. 290,000 tested, 0.91% active. Rabbit reticulocyte lysate, luciferase refolding luminescence, 3 h. inhibition, % at 5.6 µM. AID 1789;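 active = inhibition above the screen-wide mean plus 3 SD, computed separately per campaign, cut at about 16% in these data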;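 note: inhibitors lower the luminescence because luciferase stays unfolded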
LGR2 inh: inhibitors of bursicon-induced Drosophila LGR2 receptor cAMP signaling; 380,000 tested, 0.35% active; AID 720647; HEK293 LGR2, CRE-luciferase, bursicon-stimulated, 4 h; inhibition, % at 9.99 µM;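 active = drop in luminescence signal, shown as inhibition above about 50% in the replicate tests, limit read from the data, passing the limit was not always enough; inconclusive = probably only some replicates passing the limit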;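 note: agonist challenge used bursicon conditioned medium at about half maximal strength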
TWEAK Fn14 block: TWEAK-Fn14 signaling inhibition; TWEAK-stimulated Fn14 reporter cells, luciferase luminescence, 8 h; inhibition, % at 10 µM; 360,000 tested, 2% active; AID 1159606; in the data active = inhibition above about 50%
TROY signal inh: inhibitors of TROY-dependent NF-kB signaling. Q293 LMP1-TROYcd NF-kB luciferase reporter, 4 h. inhibition, % at 10 µM. 360,000 tested, 0.98% active. AID 1347056;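 active = compounds whose plate-normalised and pattern-corrected inhibition of the luciferase reporter signal at the single screening dose is 50% or more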
Numbers stand for hits; 0 = inactive; ? = inconclusive; - = no result shown.

SMILES | LMP1 NFkB inh | aDG glyco act | HSP90 inh | LGR2 inh | TWEAK Fn14 block | TROY signal inh
COc1cc(C(=O)Oc2cccc(Nc3ncnc4ccccc34)c2)cc(OC)c1OC | 0 | 0 | 0 | 85 | 99 | 79
Cc1ccccc1-c1nnc(NC(=O)c2ccc(N3C(=O)CCC3=O)cc2)s1 | 0 | 0 | 0 | 0 | 0 | 0
NNc1nc2cc3c(cc2s1)OCCO3 | 0 | 0 | 0 | 0 | 52.9 | 0
CCOC(=O)c1ccc(Nc2cc(C)nc(-c3ccccc3)n2)cc1 | 0 | 0 | 0 | 0 | 0 | 70.7
CO[C@@H]1CN(C)C(=O)c2ccc(NC(=O)C3CCOCC3)cc2OC[C@H](C)N(C(C)=O)C[C@@H]1C | - | - | - | 0 | - | -
O=C(c1ccc2c(c1)OCO2)N1CC2(C1)[C@@H](c1ccccc1)[C@@H](CO)N2C(=O)C1CCC1 | - | - | - | 0 | - | -
Cc1ccccc1-c1ccccc1[C@H]1[C@@H](CO)N(C(=O)c2ccccc2)[C@H]1C#N | - | - | - | 0 | - | -
C/C=C/c1ccc2c(c1)O[C@@H](CN(C)C(=O)Nc1ccc(C(F)(F)F)cc1)[C@H](C)CN([C@@H](C)CO)S2(=O)=O | - | - | - | 0 | - | -
CC(=O)c1c(C)[nH]c(C(=O)CSc2nnc(-c3ccccc3)o2)c1C | 0 | 0 | 0 | - | 96 | 0
Cc1cc(NCCNC2=CC(=O)CCC2)nc2ccccc12 | 0 | 0 | 0 | - | 73 | 0
Cc1ccc(Nc2nc(CSc3nnc(-c4ccncc4)n3C)cs2)cc1 | 0 | 0 | 0 | 0 | 53.0 | 0
COc1ccc(CCNC(=O)c2cc(C(=O)c3cc(Cl)ccc3O)cn(CCc3ccc(OC)cc3)c2=O)cc1 | 0 | 0 | 0 | 0 | 0 | 0
CSc1cccc(CN2CCC(n3nccc3NC(=O)C3CC3)CC2)c1 | 56 | 0 | 0 | 0 | 0 | 0
COc1ccccc1Nc1ccc2c(O)cc(S(=O)(=O)O)cc2c1 | 0 | 0 | - | 0 | 78.5 | 0
COc1cc(Cl)c(S(=O)(=O)NCc2cccnc2)cc1Cl | 0 | 0 | 0 | 0 | 84 | 54
CCCCCn1c(NC(=O)c2ccco2)c(S(=O)(=O)c2ccc(C)cc2)c2nc3ccccc3nc21 | 0 | 0 | 16 | - | 67 | 65
CCc1ccc(CNC(=O)c2cc3c(C)nc4ccccc4c3o2)cc1 | 0 | 0 | 0 | 0 | 58.3 | 0
CCCNC(=O)N(C)C[C@@H]1Oc2ncc(-c3ccncc3)cc2C(=O)N([C@H](C)CO)C[C@H]1C | - | - | - | 0 | - | -
O=C(C[C@H]1CC[C@@H]2[C@H](COC[C@@H](O)CN2C(=O)Nc2cccc(F)c2)O1)NCCCN1CCOCC1 | - | - | - | 0 | - | -
Cc1nn(-c2nc3ccccc3[nH]2)c(N)c1-c1ccccc1 | 0 | 0 | 0 | - | 68 | 0
COc1cccc(C#Cc2ccc([C@@H]3[C@@H](CO)N(C(=O)C4CCC4)[C@H]3C#N)cc2)c1 | - | - | - | 100 | - | -
C/C(=N\NC(=O)c1ccc(O)cc1)c1ccc2c(c1)OCCO2 | 0 | 0 | - | 0 | 0 | 0
COc1ccccc1C1/C(=C(/O)c2cnn(-c3ccccc3)c2C)C(=O)C(=O)N1CCN(C)C (configuration not stated) | 0 | 0 | - | 0 | 0 | 0
COc1ccc(-c2cn3c(C)c(C(=O)NC(C)(C)C)sc3n2)cc1 | 0 | 0 | 45 | 0 | 0 | 0
O=C(Nc1ccc(S(=O)(=O)N2CCOCC2)cc1)c1cc(-c2cc(Cl)ccc2O)n[nH]1 | 0 | 0 | 0 | ? | 90.6 | 69.4
SMILES | LMP1 NFkB inh | aDG glyco act | HSP90 inh | LGR2 inh | TWEAK Fn14 block | TROY signal inh
COCCn1c(C)cc(C(=O)CSc2nnnn2C2CCCC2)c1C | 70 | 0 | - | 80 | 75 | 0
Cc1ccc(-n2cc(CN3CCNC(=O)CC3)c(-c3cccc(C)c3)n2)cc1 | 0 | 0 | 0 | 0 | 0 | 0
O=C(C[C@H]1CC[C@H](NC(=O)c2ccncc2)[C@@H](CO)O1)NCc1ccncn1 | - | - | - | 0 | - | -
COc1ccccc1CNC(=O)C[C@@H]1CC[C@H]2[C@@H](COC[C@H](O)CN2Cc2ccc3c(c2)OCO3)O1 | - | - | - | 0 | - | -
COc1cc(CC(=O)Nc2nc(-c3ccccc3)c(C(C)=O)s2)cc(OC)c1OC | 0 | 0 | 0 | 0 | 0 | 0
Cc1nc2c(OCc3ccc(F)cc3)cccn2c1N(C)C(=O)CCC1CCCC1 | - | 0 | - | 0 | 0 | 0
Cc1ccsc1/C=N/NC(=O)c1ccc2c(c1)OCCO2 | 59 | 0 | 0 | ? | 70 | 0
O=C(Nc1nnc(-c2ccccc2)s1)c1cc(S(=O)(=O)N2CCOCC2)c(Cl)cc1Cl | 0 | 0 | 0 | - | 0 | 61.4
CC(=O)N1CC2(C1)[C@H](c1ccc(-c3ccccc3C)cc1)[C@@H](CO)N2C(=O)CC1CC1 | - | - | - | 0 | - | -
Cc1ccc(-n2nc(C(=O)NN)c(C)c(C#N)c2=O)cc1Cl | 0 | 0 | 0 | 0 | 71 | 0
CCCCn1c(NC(=O)c2ccco2)c(S(=O)(=O)c2ccc(C)cc2)c2nc3ccccc3nc21 | 0 | 0 | 0 | 0 | 72 | 66
CC(=O)Nc1ccc2c(c1)nc(C)n2Cc1ccccc1 | 0 | 0 | 0 | 0 | 0 | 0
CO[C@H]1CN(C)C(=O)c2ccc(NC(=O)C3CCCC3)cc2OC[C@@H](C)N(C(C)=O)C[C@H]1C | - | - | - | 0 | - | -
Cc1nc(SCC(=O)Nc2ccc(S(=O)(=O)N3CCOCC3)cc2)c2c(C)c(C)sc2n1 | 0 | 0 | - | 0 | 0 | 51
CN1C(=O)c2cc(NC(=O)c3ccc(F)cc3)ccc2OC[C@H]2O[C@H](CC(=O)NCC3CC3)CC[C@@H]21 | - | - | - | 0 | - | -
Cc1ccc(S(=O)(=O)NCCCNS(=O)(=O)c2ccc(C)cc2)cc1 | 0 | 0 | - | 0 | 0 | 0
O=C(NCCCN1CCOCC1)c1ccc(S(=O)(=O)Nc2ccccc2)cc1 | 0 | 0 | - | 0 | 0 | 0
CC(C)C(=O)Nc1ccc(C(=O)N/N=C/c2cc(Br)cc(Br)c2O)cc1 | 44 | 0 | 0 | 0 | 0 | 0
CO[C@@H]1CN(C)C(=O)c2ccc(NC(=O)Nc3cccc(F)c3)cc2OC[C@@H](C)N(C(=O)C2CC2)C[C@H]1C | - | - | - | 0 | - | -
CCC(CC)C(=O)Nc1ccc(Sc2ccc([N+](=O)[O-])cc2)cc1 | 0 | 0 | 0 | 0 | 0 | 55
C=C(C)Cn1cnc2cc(C)c(C)cc21 | 0 | 0 | 0 | 0 | 86.0 | 0
Cc1cc(/C=C2\SC(=S)N(Cc3ccco3)C2=O)c(C)n1-c1cccnc1 | 0 | 0 | 0 | - | 0 | 0
CCC(=O)Nc1c(S(=O)(=O)c2ccccc2)c2nc3ccccc3nc2n1C(C)c1ccccc1 (configuration not stated) | 0 | 0 | 0 | 0 | 50 | 73
COc1cccc(NC(=O)N2CC3(C2)[C@@H](c2ccccc2)[C@@H](CO)N3C(=O)C2CCCC2)c1 | - | - | - | 0 | - | -
COc1cc(N=c2c([N+](=O)[O-])nn(-c3ccc4c(c3)OCCO4)n2O)cc(OC)c1 | 0 | 0 | 0 | 0 | 0 | 53
CCN(CC)CCNC(=O)c1cc(-c2cccnc2)nc2ccc(S(=O)(=O)N3CCC(C)CC3)cc12 | 0 | 0 | 0 | 0 | 0 | 0
